In PubChem BioAssay (NCI) one finds growth inhibition data, which are given here for 20 compounds.

Assay [1] is described as follows: NCI Yeast Anticancer Drug Screen. Data for the rad50 strain (AID 155).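 Further: 0% = growth of vehicle-only cultures of the same strain.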 The conditions noted are these: S. cerevisiae rad50 strain growth inhibition; at 50.0 µM; stronger effect = higher value. The method in brief:
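Readout: growth inhibition relative to vehicle-treated cultures. Compound exposure was carried out in a genetically defined yeast strain deficient in DNA damage repair.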

The nature of assay [2]: NCI Yeast Anticancer Drug Screen. Data for the mec2-1 strain (AID 157). The conditions noted are these: S. cerevisiae mec2-1 strain, at 50.0 µM, stronger effect = higher value. The method, boiled down:
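Test agents were screened against the mec2-1 yeast strain, with defined DNA repair or cell cycle alteration. Growth was scored as inhibition against vehicle-only controls.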

Assay [3] is described as follows: NCI Yeast Anticancer Drug Screen. Data for the sgs1 mgt1 strain (AID 161).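 Further: 0% = growth of cultures given vehicle only.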 The conditions noted are these: S. cerevisiae sgs1 mgt1 strain, at 50.0 µM, stronger effect = higher value. The method, boiled down: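 Genetically altered yeast, compound exposure, growth inhibition relative to vehicle.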
Assay [4] in a line: NCI Yeast Anticancer Drug Screen. Data for the cln2 rad14 strain (AID 165).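 Further: 0% = growth equal to vehicle treated cultures.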 To be noted: S. cerevisiae cln2 rad14 strain, at 50.0 µM, stronger effect = higher value. The method, boiled down:
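Growth of compound-exposed yeast (cln2 rad14 genotype) measured and expressed as inhibition relative to vehicle.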

A short description of assay [5]: NCI Yeast Anticancer Drug Screen. Data for the bub3 strain (AID 167). The conditions noted are these: S. cerevisiae bub3 mutant strain, at 50.0 µM, stronger effect = higher value. The method in brief:
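Readout: yeast growth inhibition, expressed relative to vehicle-only wells. The test organism is a mutant strain from a panel with lesions in DNA repair or checkpoint genes.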

A short description of assay [6]: NCI Yeast Anticancer Drug Screen. Data for the mlh1 rad18 strain (AID 175). The conditions noted are these: S. cerevisiae mlh1 rad18 strain growth inhibition; at 50.0 µM; stronger effect = higher value. The method in brief:
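In this whole-cell yeast screen, a strain with altered DNA damage repair is challenged with compound, and its growth is measured against matched vehicle-treated controls.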

This is part of a sample that, as a whole, favours compounds with a hit. Of some 79,000 tested, about 15% had one in any assay. A number with no mark means an inactive call. The source made the active and inactive calls. No stated cut-off is given here; in the data, active means growth inhibition above about 70%; inactive means the rest. Where a SMILES comes first, the peptide text is derived from it.

Consider `CCOC(=O)/N=c1/nc(N(C)C)ss1`, for which the growth inhibition in assay [1] was -18.9%; in assay [2], -29.6%; in assay [3], 4.15%; in assay [4], -19.6%; in assay [5], -9.4%; in assay [6], -5.05%.

For the compound `CCOC(=O)C(CCN(C)C)(CCN(C)C)c1ccccc1`, the growth inhibition in assay [1] is -6.3%; in assay [2], -2.75%; in assay [3] it was 21.6%; in assay [4], -30.2%; in assay [5], -13%; in assay [6], -2.75%.

`Nc1ccc(F)c(F)c1`: the growth inhibition in assay [1] was 4.3%; in assay [2] it was -6.65%; in assay [3] it was 14.2%; in assay [4], -20%; in assay [5], 2.65%; in assay [6], 13.8%.

With `O=S(CC(O)(c1ccccc1)c1ccccc1)c1ccccc1` (stereo not given), the growth inhibition in assay [1] was 6.55%; in assay [2], 14.4%; in assay [3] it was 18%; in assay [4] it was 36.2%; in assay [5], 30.9%; in assay [6], 23.5%.

On to `Brc1cc2[nH]c(-c3ccccc3)c(Br)c2c(Br)c1Br`, for which the growth inhibition is 59% in assay [1]; 36.5% in assay [2]; 68.5% in assay [3]; 39.2% in assay [4]; 14.3% in assay [5]; 69% in assay [6].

In the case of `CCOc1ccc([N+](=O)[O-])cc1`, the growth inhibition in assay [1] was -28.8%; in assay [2], 3.9%; in assay [3] it was -2.65%; in assay [4], -40.2%; in assay [5], -3.5%; in assay [6], -31.9%.

`CCCCCCN(CCCCCC)C(=S)N/N=C(\C)c1ccccn1`: the growth inhibition was 85% (active) in assay [1]; 85.5% (active) in assay [2]; 83.7% (active) in assay [3]; 72.3% (active) in assay [4]; 87.6% (active) in assay [5]; 82.2% (active) in assay [6].

For `O=C(O)CS(=O)(=O)Cc1ccccc1`, the growth inhibition is -12.7% in assay [1]; -9.85% in assay [2]; -9.25% in assay [3]; -60.6% in assay [4]; -7.9% in assay [5]; -6.5% in assay [6].

With `N#Cc1cc(N2CCCCC2)ccc1[N+](=O)[O-]`, the growth inhibition is 2.6% in assay [1]; -8.35% in assay [2]; -6.2% in assay [3]; -18.1% in assay [4]; -4.5% in assay [5]; -0.4% in assay [6].

For `CC1=NN(C(=O)CC(=O)Nc2ccc(C(=O)O)cc2)C(=O)C1N=Nc1ccccc1C(=O)O` (stereo not given), the growth inhibition in assay [1] was 18.1%; in assay [2], 18%; in assay [3], 6.25%; in assay [4], -6.5%; in assay [5], -1.9%; in assay [6], 25.7%.

Turning to `CC(Cc1ccccc1)NC(=O)c1ccncc1` (stereo not given), the growth inhibition in assay [1] was 2.5%; in assay [2], 7.45%; in assay [3], -5.4%; in assay [4], -39.7%; in assay [5], -0.85%; in assay [6], 2%.

Turning to `Nc1nc(Cl)cc(Oc2ccc(Cl)cc2)n1`, the growth inhibition is 9.65% in assay [1]; -17.6% in assay [2]; 22.6% in assay [3]; 2.5% in assay [4]; 17% in assay [5]; -30.6% in assay [6].

Consider `N#CCCCN1CCOCC1`, for which the growth inhibition is 0.8% in assay [1]; -20.9% in assay [2]; -7.9% in assay [3]; 15.7% in assay [4]; 0% in assay [5]; 3.6% in assay [6].

With `CCCCC1=C(C)C/C(=N/Nc2ccc([N+](=O)[O-])cc2[N+](=O)[O-])C(C)C1CCCC` (stereo not given), the growth inhibition in assay [1] is 3.7%; in assay [2], 2.8%; in assay [3] it was -13.6%; in assay [4], 8.15%; in assay [5], 3.3%; in assay [6] it was 21.9%.

As for `CC(=O)OCC1OC(Cl)C(OC(=O)C(Cl)(Cl)Cl)C(OC(C)=O)C1OC(C)=O` (stereo not given), the growth inhibition in assay [1] was 2.8%; in assay [2], 0.2%; in assay [3] it was -13.6%; in assay [4] it was -0.95%; in assay [5], -2.65%; in assay [6] it was -9.45%.

For the compound `CCC(C)C(N)C(=O)N1CCCC1C(=O)O` (stereo not drawn) (H-Ile-Pro-OH; configuration not given here), the growth inhibition in assay [1] was -23.1%; in assay [2], -4.65%; in assay [3], -1.15%; in assay [4], -25.9%; in assay [5] it was -2.45%; in assay [6] it was -3.15%.

In the case of `O=C(O)CNCc1ccc2c(c1)OCCO2`, the growth inhibition in assay [1] was 6.7%; in assay [2], 15.7%; in assay [3] it was -10.4%; in assay [4], -3.35%; in assay [5], -3.5%; in assay [6], -15.8%.

`O=C1C(=C(C(F)(F)Cl)C(F)(F)Cl)C2CCC1C2` (stereo not given): the growth inhibition in assay [1] was 12%; in assay [2] it was -3.35%; in assay [3], 14.3%; in assay [4] it was 14.6%; in assay [5], 21.2%; in assay [6], 7.7%.

Regarding `O=C(N/N=C\c1ccc([N+](=O)[O-])cc1)Nc1ccc2ccccc2c1`, the growth inhibition in assay [1] is 3.15%; in assay [2], 8.1%; in assay [3], 1.85%; in assay [4], 8.3%; in assay [5], 25.2%; in assay [6], 14.1%.

For `CN(C)C=Nc1cccc2cnccc12`, the growth inhibition in assay [1] is 24.7%; in assay [2], 3.4%; in assay [3], 14.5%; in assay [4], 21.2%; in assay [5], 13.1%; in assay [6] it was -16.7%.
